What all share (assay): DAPPL (digital affinity profiling via proximity ligation, sequencing); 10 mM Tris-HCl pH 7.5, 50 mM NaCl, 1 mM DTT, 4% glycerol, room temperature, 30 min; GST-TFs on glutathione beads, 16-mer random dsDNA library, 0.1% formaldehyde crosslink after washing; high values mean tight binding
One assay deals with T1, FEV (Homo sapiens, UniProt Q99581 1-238).
T1 sequence: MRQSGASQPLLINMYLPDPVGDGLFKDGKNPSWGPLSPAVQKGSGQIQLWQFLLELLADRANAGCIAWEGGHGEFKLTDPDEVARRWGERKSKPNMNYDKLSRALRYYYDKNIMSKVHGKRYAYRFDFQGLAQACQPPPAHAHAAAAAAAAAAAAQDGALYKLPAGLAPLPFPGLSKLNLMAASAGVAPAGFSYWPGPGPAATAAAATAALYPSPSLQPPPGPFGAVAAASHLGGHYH
The settings on record: protein: recombinant; tags: N-terminal GST; dsDNA, one strand shown. The essentials: (§1)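 Binding signal is given per hexamer as its read frequency for a factor divided by its frequency in the tag-only sample. GST-fused human transcription factors were expressed in yeast, captured on glutathione beads, barcoded with DNA and pooled with that sample, then incubated with 200 nmole of a 16-mer random double-stranded DNA library in Tris/NaCl/DTT/glycerol buffer for 30 min at room temperature. The pools were then washed, crosslinked, proximity-ligated, amplified by PCR and sequenced on an Illumina NextSeq500.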

The target of the next assay is ETV5 (Homo sapiens, UniProt P41161 1-510). As to conditions: protein: recombinant; tags: N-terminal GST; dsDNA, one strand shown. The essentials:
as §1

A further assay addresses HSF1 (Homo sapiens, UniProt Q00613 1-529). As to conditions: protein: recombinant; tags: N-terminal GST; chain copies: 3; dsDNA, one strand shown. In short, it runs like this:
as §1

Another assay has as its target T2, SPIC (Homo sapiens, UniProt Q8N5J4 1-248).
T2 sequence: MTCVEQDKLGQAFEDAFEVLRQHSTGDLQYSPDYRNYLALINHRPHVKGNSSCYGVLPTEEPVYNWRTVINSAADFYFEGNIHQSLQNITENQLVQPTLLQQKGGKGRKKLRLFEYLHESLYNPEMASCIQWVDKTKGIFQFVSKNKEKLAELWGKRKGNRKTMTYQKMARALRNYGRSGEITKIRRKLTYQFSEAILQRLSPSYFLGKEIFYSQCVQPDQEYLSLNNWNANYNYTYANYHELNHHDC
As to conditions: protein: recombinant; tags: N-terminal GST; dsDNA, one strand shown. The essentials: as §1

Another assay has as its target ELF4 (Homo sapiens, UniProt Q99607 1-663). The settings on record: protein: recombinant; tags: N-terminal GST; dsDNA, one strand shown. In short, it runs like this:
as §1

A further assay deals with T3, ELK4 (Homo sapiens, UniProt P28324-2 1-405).
T3 sequence: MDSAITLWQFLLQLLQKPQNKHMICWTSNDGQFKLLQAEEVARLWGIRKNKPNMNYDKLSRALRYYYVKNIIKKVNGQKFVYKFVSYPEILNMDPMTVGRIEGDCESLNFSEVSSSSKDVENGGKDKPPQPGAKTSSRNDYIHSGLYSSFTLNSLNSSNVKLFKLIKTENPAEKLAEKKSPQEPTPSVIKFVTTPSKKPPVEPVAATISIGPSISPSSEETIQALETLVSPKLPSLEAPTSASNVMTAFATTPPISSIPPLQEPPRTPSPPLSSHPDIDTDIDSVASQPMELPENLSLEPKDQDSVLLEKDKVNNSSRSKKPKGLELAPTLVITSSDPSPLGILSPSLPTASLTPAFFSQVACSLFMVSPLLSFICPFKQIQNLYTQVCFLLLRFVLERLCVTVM
The settings on record: protein: recombinant; tags: N-terminal GST; dsDNA, one strand shown. The essentials: as §1

In another assay the target is T4, ETV2 (Homo sapiens, UniProt O00321 1-342).
T4 sequence: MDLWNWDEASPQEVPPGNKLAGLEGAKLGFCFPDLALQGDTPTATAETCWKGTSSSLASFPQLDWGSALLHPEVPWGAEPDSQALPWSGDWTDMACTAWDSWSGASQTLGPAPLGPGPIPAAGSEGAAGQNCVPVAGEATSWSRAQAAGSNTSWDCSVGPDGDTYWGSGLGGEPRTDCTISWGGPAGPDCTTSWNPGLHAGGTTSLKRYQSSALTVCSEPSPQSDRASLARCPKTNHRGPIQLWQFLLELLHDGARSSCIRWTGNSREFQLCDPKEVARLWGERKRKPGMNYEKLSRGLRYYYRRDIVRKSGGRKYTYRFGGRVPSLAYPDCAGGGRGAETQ
The settings on record: protein: recombinant; tags: N-terminal GST; dsDNA, one strand shown. In short, it runs like this: as §1

For the next assay, the target named is T5, ELF3 (Homo sapiens, UniProt P78545 1-371).
T5 sequence: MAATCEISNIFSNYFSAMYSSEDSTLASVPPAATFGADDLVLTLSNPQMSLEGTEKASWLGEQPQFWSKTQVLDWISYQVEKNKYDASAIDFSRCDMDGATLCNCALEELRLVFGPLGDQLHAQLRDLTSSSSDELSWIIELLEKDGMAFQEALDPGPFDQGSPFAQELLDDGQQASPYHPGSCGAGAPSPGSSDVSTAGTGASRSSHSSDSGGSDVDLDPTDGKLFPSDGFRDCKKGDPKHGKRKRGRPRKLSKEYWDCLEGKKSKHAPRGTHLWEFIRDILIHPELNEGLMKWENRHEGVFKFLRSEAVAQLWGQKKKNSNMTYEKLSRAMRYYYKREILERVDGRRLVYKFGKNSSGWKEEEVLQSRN
As to conditions: protein: recombinant; tags: N-terminal GST; dsDNA, one strand shown. In short, it runs like this:
as §1

The target in a further assay is CRX (Homo sapiens, UniProt O43186 1-299). The settings on record: protein: recombinant; tags: N-terminal GST; dsDNA, one strand shown. In short, it runs like this:
as §1

The target in another assay is ETV1 (Homo sapiens, UniProt P50549 1-477). As to conditions: protein: recombinant; tags: N-terminal GST; dsDNA, one strand shown. The essentials:
as §1

In a further assay the target is T6, ERF (Homo sapiens, UniProt P50548 1-548).
T6 sequence: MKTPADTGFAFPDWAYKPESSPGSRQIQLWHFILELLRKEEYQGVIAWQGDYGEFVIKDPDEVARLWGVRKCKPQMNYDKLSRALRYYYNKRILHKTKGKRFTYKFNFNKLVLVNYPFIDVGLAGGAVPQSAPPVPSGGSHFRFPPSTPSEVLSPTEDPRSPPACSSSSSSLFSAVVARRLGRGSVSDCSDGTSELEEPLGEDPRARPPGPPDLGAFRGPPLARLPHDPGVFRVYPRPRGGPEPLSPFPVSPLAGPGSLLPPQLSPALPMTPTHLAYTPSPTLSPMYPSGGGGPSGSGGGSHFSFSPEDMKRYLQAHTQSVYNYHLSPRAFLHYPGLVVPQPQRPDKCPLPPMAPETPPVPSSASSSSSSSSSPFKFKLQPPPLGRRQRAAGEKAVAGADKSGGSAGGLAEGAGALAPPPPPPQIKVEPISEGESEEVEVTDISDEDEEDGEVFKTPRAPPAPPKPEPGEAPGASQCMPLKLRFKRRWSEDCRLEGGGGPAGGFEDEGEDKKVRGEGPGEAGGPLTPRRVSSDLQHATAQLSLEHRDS
As to conditions: protein: recombinant; tags: N-terminal GST; dsDNA, one strand shown. In short, it runs like this:
as §1

In the next assay the target is T7, ETV3L (Homo sapiens, UniProt Q6ZN32 1-361).
T7 sequence: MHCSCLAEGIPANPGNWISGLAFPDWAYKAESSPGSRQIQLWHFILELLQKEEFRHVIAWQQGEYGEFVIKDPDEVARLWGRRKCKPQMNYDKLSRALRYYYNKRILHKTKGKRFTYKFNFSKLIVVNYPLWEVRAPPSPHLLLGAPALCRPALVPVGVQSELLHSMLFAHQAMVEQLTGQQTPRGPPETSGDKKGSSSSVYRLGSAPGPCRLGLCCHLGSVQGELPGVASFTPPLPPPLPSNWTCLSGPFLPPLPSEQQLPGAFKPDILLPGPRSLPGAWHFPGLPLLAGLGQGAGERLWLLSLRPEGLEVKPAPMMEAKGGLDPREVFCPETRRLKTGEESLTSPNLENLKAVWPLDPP
As to conditions: protein: recombinant; tags: N-terminal GST; dsDNA, one strand shown. In short, it runs like this:
as §1

A further assay deals with T8, ETS2 (Homo sapiens, UniProt P15036 1-469).
T8 sequence: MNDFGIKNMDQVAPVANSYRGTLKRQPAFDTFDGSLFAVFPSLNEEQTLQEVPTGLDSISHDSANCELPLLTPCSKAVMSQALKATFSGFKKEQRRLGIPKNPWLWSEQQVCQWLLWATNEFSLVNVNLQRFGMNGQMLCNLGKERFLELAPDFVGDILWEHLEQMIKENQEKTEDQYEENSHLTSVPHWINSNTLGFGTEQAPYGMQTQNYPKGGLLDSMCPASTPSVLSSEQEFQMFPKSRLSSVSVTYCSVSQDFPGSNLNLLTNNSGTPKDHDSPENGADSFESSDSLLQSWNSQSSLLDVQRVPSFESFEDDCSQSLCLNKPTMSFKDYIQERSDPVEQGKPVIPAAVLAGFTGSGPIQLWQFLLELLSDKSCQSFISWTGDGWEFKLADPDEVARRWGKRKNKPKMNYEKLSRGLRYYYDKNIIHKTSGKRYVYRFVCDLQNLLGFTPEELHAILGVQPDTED
The settings on record: protein: recombinant; tags: N-terminal GST; dsDNA, one strand shown. In short, it runs like this: as §1

The target of the next assay is T9, SPDEF (Homo sapiens, UniProt O95238 1-335).
T9 sequence: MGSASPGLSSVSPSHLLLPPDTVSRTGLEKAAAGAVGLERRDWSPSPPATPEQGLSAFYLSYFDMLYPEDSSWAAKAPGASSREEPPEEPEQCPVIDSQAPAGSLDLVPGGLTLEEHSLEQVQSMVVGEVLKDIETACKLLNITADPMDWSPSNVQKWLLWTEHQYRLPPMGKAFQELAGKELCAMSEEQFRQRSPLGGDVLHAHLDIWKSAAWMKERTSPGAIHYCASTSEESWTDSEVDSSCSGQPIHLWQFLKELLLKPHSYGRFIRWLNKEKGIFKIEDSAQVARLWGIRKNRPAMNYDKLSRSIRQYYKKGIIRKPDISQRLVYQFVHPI
The settings on record: protein: recombinant; tags: N-terminal GST; dsDNA, one strand shown. In short, it runs like this:
as §1

The target of the next assay is T10, ETV7 (Homo sapiens, UniProt Q9Y603 1-341).
T10 sequence: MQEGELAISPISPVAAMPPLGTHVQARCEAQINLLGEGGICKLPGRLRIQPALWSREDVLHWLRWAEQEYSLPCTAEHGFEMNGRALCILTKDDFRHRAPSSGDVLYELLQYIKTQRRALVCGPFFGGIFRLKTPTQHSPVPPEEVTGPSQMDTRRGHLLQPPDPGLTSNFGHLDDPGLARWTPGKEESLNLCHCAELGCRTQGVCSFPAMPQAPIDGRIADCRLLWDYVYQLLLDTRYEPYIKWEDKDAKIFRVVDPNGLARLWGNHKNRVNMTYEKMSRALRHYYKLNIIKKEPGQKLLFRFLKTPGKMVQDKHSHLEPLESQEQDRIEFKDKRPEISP
As to conditions: protein: recombinant; tags: N-terminal GST; dsDNA, one strand shown. In short, it runs like this:
as §1

In a further assay the target is T11, ELF5 (Homo sapiens, UniProt Q9UKW6-2 1-255).
T11 sequence: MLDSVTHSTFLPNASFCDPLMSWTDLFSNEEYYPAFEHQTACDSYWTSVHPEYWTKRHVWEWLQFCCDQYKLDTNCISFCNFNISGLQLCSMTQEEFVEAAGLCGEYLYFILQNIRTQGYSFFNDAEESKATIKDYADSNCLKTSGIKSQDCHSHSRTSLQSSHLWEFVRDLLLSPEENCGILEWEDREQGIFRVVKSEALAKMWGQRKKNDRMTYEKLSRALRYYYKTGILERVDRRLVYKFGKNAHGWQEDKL
The settings on record: protein: recombinant; tags: N-terminal GST; dsDNA, one strand shown. In short, it runs like this:
as §1

Another assay addresses T12, ETV3 (Homo sapiens, UniProt P41162-2 1-143).
T12 sequence: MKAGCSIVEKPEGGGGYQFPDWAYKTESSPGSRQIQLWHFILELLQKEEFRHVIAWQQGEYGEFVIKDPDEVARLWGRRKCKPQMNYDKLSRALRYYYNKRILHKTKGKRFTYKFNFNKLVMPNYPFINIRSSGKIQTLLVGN
The settings on record: protein: recombinant; tags: N-terminal GST; dsDNA, one strand shown. In short, it runs like this:
as §1

A further assay has as its target ETV6 (Homo sapiens, UniProt P41212 1-452). The settings on record: protein: recombinant; tags: N-terminal GST; dsDNA, one strand shown. In short, it runs like this: as §1

ETV5, sequence (P41161 whole entry): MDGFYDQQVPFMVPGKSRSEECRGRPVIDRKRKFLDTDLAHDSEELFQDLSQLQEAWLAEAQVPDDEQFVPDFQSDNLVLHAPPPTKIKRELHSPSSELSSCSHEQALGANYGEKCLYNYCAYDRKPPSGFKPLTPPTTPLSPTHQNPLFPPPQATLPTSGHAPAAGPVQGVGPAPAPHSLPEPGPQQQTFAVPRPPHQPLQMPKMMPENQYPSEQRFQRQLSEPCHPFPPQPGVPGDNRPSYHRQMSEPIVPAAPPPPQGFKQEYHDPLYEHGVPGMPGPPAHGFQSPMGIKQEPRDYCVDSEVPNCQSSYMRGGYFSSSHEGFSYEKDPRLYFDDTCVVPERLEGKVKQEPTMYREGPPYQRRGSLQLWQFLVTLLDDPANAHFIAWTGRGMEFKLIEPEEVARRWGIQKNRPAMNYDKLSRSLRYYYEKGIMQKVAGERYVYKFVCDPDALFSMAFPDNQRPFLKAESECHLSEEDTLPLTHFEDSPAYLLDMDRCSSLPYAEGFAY
HSF1, sequence (Q00613 whole entry): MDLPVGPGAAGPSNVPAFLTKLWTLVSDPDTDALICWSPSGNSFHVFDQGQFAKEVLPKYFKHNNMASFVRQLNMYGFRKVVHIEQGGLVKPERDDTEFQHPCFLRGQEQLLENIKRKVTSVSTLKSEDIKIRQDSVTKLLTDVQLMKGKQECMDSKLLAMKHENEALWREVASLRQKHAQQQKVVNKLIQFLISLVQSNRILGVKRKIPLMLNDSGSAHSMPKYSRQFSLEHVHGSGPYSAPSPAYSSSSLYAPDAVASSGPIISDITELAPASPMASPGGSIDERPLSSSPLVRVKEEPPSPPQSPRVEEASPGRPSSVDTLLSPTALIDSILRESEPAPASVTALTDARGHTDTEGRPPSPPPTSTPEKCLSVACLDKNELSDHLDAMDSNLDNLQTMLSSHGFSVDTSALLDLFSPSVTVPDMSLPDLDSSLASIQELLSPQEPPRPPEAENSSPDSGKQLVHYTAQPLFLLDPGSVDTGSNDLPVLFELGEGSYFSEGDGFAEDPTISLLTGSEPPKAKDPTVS
ELF4, sequence (Q99607 whole entry): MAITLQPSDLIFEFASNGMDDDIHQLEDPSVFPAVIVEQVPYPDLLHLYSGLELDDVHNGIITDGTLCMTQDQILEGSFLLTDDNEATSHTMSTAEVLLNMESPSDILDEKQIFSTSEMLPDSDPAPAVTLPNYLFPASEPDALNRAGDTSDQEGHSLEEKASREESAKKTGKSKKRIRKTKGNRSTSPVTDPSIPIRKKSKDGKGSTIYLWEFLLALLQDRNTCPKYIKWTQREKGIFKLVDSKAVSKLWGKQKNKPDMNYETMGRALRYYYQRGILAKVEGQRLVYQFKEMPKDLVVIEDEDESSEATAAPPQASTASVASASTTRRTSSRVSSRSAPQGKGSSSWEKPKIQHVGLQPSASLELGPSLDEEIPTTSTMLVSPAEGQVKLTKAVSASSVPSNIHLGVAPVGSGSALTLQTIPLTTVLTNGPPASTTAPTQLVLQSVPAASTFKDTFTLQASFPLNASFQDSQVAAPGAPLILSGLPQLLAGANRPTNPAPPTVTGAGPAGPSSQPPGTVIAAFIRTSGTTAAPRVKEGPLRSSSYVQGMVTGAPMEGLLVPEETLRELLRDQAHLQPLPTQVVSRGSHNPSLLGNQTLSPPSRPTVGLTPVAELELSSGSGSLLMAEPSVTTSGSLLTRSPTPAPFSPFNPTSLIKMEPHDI
ETV1, sequence (P50549 whole entry): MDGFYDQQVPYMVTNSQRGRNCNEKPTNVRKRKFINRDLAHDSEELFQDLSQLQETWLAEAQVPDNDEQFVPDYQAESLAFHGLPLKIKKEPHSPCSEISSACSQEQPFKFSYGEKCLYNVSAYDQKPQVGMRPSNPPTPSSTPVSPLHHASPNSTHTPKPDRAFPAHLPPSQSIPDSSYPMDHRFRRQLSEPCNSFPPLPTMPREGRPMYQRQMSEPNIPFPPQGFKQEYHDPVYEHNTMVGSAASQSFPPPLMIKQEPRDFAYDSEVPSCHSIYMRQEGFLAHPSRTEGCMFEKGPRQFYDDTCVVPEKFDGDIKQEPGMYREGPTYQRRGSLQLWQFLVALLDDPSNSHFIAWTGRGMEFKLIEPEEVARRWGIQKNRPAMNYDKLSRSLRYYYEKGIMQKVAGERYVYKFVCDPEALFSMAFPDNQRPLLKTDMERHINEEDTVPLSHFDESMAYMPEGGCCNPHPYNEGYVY
CRX, sequence (O43186 whole entry): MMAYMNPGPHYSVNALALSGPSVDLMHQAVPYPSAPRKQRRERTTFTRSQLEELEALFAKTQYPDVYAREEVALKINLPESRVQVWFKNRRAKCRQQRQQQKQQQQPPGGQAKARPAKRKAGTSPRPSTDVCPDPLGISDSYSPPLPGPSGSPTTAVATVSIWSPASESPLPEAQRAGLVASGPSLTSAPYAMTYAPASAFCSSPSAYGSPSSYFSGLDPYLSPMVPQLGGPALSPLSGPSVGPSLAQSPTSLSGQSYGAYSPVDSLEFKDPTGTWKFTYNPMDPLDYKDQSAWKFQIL
ETV6, sequence (P41212 whole entry): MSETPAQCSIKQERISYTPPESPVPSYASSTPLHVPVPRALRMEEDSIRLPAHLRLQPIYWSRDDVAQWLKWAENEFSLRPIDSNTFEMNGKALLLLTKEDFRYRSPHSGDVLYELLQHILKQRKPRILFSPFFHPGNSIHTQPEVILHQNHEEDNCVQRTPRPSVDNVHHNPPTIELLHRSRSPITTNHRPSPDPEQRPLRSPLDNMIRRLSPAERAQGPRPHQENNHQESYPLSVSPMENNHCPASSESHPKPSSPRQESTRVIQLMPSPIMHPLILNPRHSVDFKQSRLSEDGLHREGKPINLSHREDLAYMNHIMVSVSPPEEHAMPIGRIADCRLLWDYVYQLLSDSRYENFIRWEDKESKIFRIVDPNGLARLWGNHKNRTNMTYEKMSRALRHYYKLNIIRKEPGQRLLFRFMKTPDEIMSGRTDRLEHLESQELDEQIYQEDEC

Regarding GTTTTT, the binding signal with FEV was 1.23 fold enrichment (6-mer frequency, TF over GST control); in the assay with ETV5 it was 1.31 fold enrichment (6-mer frequency, TF over GST control); with HSF1 it was 1.21 fold enrichment (6-mer frequency, TF over GST control); with SPIC, 1.41 fold enrichment (6-mer frequency, TF over GST control); with ELF4, 1.33 fold enrichment (6-mer frequency, TF over GST control); with ELK4 it was 1.32 fold enrichment (6-mer frequency, TF over GST control). In addition, the binding signal in the assay with ETV2 was 1.38 fold enrichment (6-mer frequency, TF over GST control); with ELF3, 1.29 fold enrichment (6-mer frequency, TF over GST control); with CRX, 1.13 fold enrichment (6-mer frequency, TF over GST control); with ETV1, 1.24 fold enrichment (6-mer frequency, TF over GST control); with ERF, 1.07 fold enrichment (6-mer frequency, TF over GST control); with ETV3L, 1.3 fold enrichment (6-mer frequency, TF over GST control). The binding signal was 1.25 fold enrichment (6-mer frequency, TF over GST control) with ETS2; 1.23 fold enrichment (6-mer frequency, TF over GST control) with SPDEF; 1.2 fold enrichment (6-mer frequency, TF over GST control) with ETV7; 1.36 fold enrichment (6-mer frequency, TF over GST control) in the assay with ELF5; 1.34 fold enrichment (6-mer frequency, TF over GST control) with ETV3; 1.21 fold enrichment (6-mer frequency, TF over GST control) with ETV6.

For the origin of these results see article PMC7862700, “An all-to-all approach to the identification of sequence-specific readers for epigenetic DNA modifications on cytosine”.
